About 520 (0.14%) of roughly 370,000 compounds were called active. Many of the other results were omitted from the sample, so actives are more common in it than they were. Values without a mark were called inactive. Cut-off read from the data, not from the text of the source: active = activation above about 40%; inactive = the rest.
Each molecule was assayed against Atrial natriuretic peptide receptor 1 (Homo sapiens) (UniProt P16066) (assay: GC-A stimulated cGMP production enhancers – HEK293 GC-A cells, cGMP TR-FRET, EC30 ANP, primary screen (AID 1671463)). Details: at 10 µM, active compounds read high, 0% at EC30 ANP, 100% saturating ANP.
Sequence of Atrial natriuretic peptide receptor 1 (Homo sapiens) (P16066 whole entry, looked up): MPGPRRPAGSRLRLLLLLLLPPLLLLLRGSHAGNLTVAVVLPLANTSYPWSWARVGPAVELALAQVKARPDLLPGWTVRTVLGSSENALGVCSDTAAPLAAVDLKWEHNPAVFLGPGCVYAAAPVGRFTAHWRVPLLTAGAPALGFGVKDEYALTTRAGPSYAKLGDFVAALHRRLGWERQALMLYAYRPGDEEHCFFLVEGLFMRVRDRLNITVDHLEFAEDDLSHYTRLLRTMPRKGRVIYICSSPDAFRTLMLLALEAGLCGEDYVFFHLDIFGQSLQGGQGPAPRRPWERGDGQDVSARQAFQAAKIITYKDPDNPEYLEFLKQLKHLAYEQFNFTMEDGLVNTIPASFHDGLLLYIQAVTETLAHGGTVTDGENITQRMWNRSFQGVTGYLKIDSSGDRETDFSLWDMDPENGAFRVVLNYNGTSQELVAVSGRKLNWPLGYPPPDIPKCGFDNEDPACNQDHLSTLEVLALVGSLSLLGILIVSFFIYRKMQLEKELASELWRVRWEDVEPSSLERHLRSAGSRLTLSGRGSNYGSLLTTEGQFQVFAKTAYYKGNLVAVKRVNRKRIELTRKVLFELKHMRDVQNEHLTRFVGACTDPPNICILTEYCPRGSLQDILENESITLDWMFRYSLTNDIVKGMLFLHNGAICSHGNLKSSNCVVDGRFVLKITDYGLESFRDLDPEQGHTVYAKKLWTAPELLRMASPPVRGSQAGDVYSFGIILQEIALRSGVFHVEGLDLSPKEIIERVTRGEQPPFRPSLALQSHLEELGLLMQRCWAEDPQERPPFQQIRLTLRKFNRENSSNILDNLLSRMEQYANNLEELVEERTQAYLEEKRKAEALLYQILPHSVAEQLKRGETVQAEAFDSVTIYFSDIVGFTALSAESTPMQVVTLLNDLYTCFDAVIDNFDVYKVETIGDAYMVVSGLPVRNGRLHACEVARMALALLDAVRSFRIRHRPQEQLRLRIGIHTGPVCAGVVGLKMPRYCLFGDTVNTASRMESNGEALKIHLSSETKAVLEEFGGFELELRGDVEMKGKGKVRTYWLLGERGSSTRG

Q: Nc1c(-c2cccc(Cl)c2)cnn1-c1cccc([N+](=O)[O-])c1 was tested. Which activation did it give?
A: Its activation is -2.54%.

Q: For c1coc(CCNc2ncnc3ccc(-c4ccc5c(c4)OCO5)cc23)c1, which activation is on record?
A: The activation was 43.1% (active).

Q: For C#CCOc1ccccc1/C=C1/C(=O)ON=C1C, which activation is on record?
A: The activation was 25.7%.

Q: With C=CCOc1ccc(/C=N/NC(=O)C(C)Sc2ccccn2)cc1OCC (stereo unspecified) as the molecule, how does the activation read?
A: Its activation is 1.12%.

Q: Which activation does the source give for CC1(C)Cc2nc3sc4c(SCC(=O)NC(c5ccccc5)c5ccccc5)ncnc4c3cc2CO1 here?
A: The activation was 52.8% (active).

Q: For COc1ccc(CCNC(=O)CSc2nc3c([nH]2)c(=O)n(C)c(=O)n3C)cc1, which activation is on record?
A: Its activation is -1.99%.

Q: How did the activation turn out when O=S(=O)(Nc1ccc(-c2ccc(N3CCOCC3)nn2)cc1)c1cc(Cl)ccc1Cl was run?
A: Its activation is 0.58%.

Q: Which activation does the source give for Cc1ccccc1CN1CCCCC(NC(=O)c2cccc(C#N)c2)C1=O (stereo unspecified) here?
A: Its activation is 1.67%.

Q: For O=C(OCC(=O)N1CCCC1)c1ccc(Cl)nc1, which activation is on record?
A: The activation was -0.33%.

Q: CSc1sc(C(=O)NNC(=O)c2ccc(Cl)cc2)c2c1C=CCC2 was tested. Which activation did it give?
A: The activation was -1.84%.

Q: Which activation does the source give for CN(C)CCCn1c(SCCN2C(=O)c3ccccc3C2=O)nc2ccccc2c1=O here?
A: The activation was -1.16%.

Q: With COc1cc(/C=C2/C(=O)ON=C2C)ccc1OCc1ccccc1F as the molecule, how does the activation read?
A: The activation was 51.8% (active).

Q: How did the activation turn out when Cc1ccsc1C(=O)NCCc1ccco1 was run?
A: The activation was 5.29%.

Q: For Cc1ccn(-c2cccc(-n3ccc(C)n3)n2)n1, which activation is on record?
A: Its activation is 5.87%.

Q: With CCCSc1nsc(N)n1 as the molecule, how does the activation read?
A: The activation was -1.07%.

Q: Cc1ccc(S(=O)(=O)CC(=O)NC(C)c2ccccc2)cc1 (stereo unspecified) was tested. Which activation did it give?
A: Its activation is 4.14%.

Q: Which activation does the source give for COc1ccc([N+](=O)[O-])cc1NC(=O)CC1SC(=Nc2cccc(C)c2C)N(/N=C(\C)c2ccc(C)cc2)C1=O (stereo unspecified) here?
A: Its activation is 0.41%.

Q: How did the activation turn out when CCCn1nnnc1NC(=O)COc1ccc(Cl)cc1C was run?
A: Its activation is 0.54%.

Q: With CCN(CC)S(=O)(=O)c1ccc(CNC(=O)CN2C(=O)NC3(CCc4ccccc43)C2=O)cc1 (stereo unspecified) as the molecule, how does the activation read?
A: The activation was -0.1%.

Q: Which activation does the source give for COc1ccc2cc(C(=O)O)n(CC(=O)c3ccccc3)c2c1 here?
A: Its activation is -0.02%.

Q: Which activation does the source give for COc1ccc(NC(=O)CN(C)C(=O)Cc2coc3cc(C)c(C)cc23)cc1 here?
A: The activation was 0.74%.

Q: For C[C@@H](O)c1nc2ccccc2n1N, which activation is on record?
A: Its activation is 1.42%.

Q: CCOc1ccccc1N1CCN(C(=S)Nc2ccc(S(N)(=O)=O)cc2)CC1 was tested. Which activation did it give?
A: The activation was 2.84%.

Q: With COc1ccccc1CNC(=O)CSc1nc(=O)n(Cc2ccncc2)c2c1CCC2 as the molecule, how does the activation read?
A: The activation was 2.8%.

Q: COC(=O)[C@@H](NC(=O)Nc1cc(Cl)ccc1C)C(C)C was tested. Which activation did it give?
A: The activation was 4.54%.

Q: How did the activation turn out when C#CCN([C@H](C(=O)OC)C(C)CC)S(=O)(=O)c1ccccc1Br (stereo partly specified) was run?
A: The activation was -4.19%.

Q: CC(=O)Oc1c(C(=O)c2nnc(C)o2)c(=O)n(Cc2ccccc2)c2ccccc12 was tested. Which activation did it give?
A: The activation was -0.69%.

Q: How did the activation turn out when Cc1ccccc1CN(c1ccc(C(=O)NCC2CCCO2)cc1)S(C)(=O)=O (stereo unspecified) was run?
A: The activation was 2.8%.

Q: How did the activation turn out when O=C1C=C(c2ccnc3cc(Cl)ccc23)C[C@@H](c2ccc3c(c2)OCO3)C1 was run?
A: The activation was 0.61%.

Q: For Cc1csc(NC(=O)C2CCCN2C(=O)OCC(C)C)n1 (stereo unspecified), which activation is on record?
A: The activation was -0.58%.

Q: How did the activation turn out when COC(=O)CN1C(=O)[C@H]2[C@@H](C3CC3)N3C(=O)CN(Cc4ccc(-c5ccccc5)cc4)C(=O)[C@@]3(Cc3ccccc3)[C@H]2C1=O was run?
A: Its activation is 4.81%.

Q: With COC(=O)Nc1ccc(S(=O)(=O)N2CCN(CCN3C(=O)C4C5C=CC(C5)C4C3=O)CC2)cc1 (stereo unspecified) as the molecule, how does the activation read?
A: The activation was -1.89%.

Q: COC(=O)COc1ccc2c(=O)c(Oc3ccccc3Br)coc2c1 was tested. Which activation did it give?
A: Its activation is 46.5% (active).

Q: With COc1ccc(NC(=S)SC)cc1OC as the molecule, how does the activation read?
A: The activation was 1.77%.

Q: With Cc1nc(-c2ccc(Cl)cc2)sc1C(=O)CBr as the molecule, how does the activation read?
A: Its activation is 49.9% (active).

Q: With CC1CCC(N2CC(=O)N(Cc3ccc4c(c3)OCO4)C(c3ccc(F)cc3)C2=O)CC1 (stereo unspecified) as the molecule, how does the activation read?
A: The activation was -15.6%.

Q: How did the activation turn out when COc1ccc(C2OC(=O)CC2C(=O)NC(C)C)cc1 (stereo unspecified) was run?
A: Its activation is -0.27%.

Q: Which activation does the source give for COc1ccc(C(CC(=O)c2ccccc2)S(=O)(=O)c2ccccc2)cc1 (stereo unspecified) here?
A: The activation was -10.5%.

Q: How did the activation turn out when C=CCOc1ccc(/C=N/n2cncn2)cc1OC was run?
A: Its activation is 7.58%.

Q: With CC12CN(NC(=O)c3ccc(Cl)cc3)C3(C#N)CC1CCC23C (stereo unspecified) as the molecule, how does the activation read?
A: Its activation is 0.43%.

Q: O=C(CCC1CCCN(Cc2ccc(O)c(Cl)c2)C1)NCc1ccccc1F (stereo unspecified) was tested. Which activation did it give?
A: The activation was 3.25%.

Q: Which activation does the source give for COc1ccc(N(CC(=O)NCC2CCCO2)C(=O)CCC(=O)Nc2nccs2)c(OC)c1 (stereo unspecified) here?
A: Its activation is 4.75%.

Q: How did the activation turn out when COc1ccc(CN2CC[C@H]3C=CC[C@@H](C(=O)N4CCOCC4)[C@H]3C2=O)cc1OC was run?
A: Its activation is 1.45%.

Q: How did the activation turn out when COCc1c(C(=O)OCc2c(C)noc2C)oc2ccccc12 was run?
A: The activation was 2.41%.

Q: For O=C(NCCc1ccco1)c1nn(Cc2ccccc2)c(=O)c2ccccc12, which activation is on record?
A: Its activation is 41.3% (active).

Q: For CCOC(=O)c1c(C)[nH]c(=S)c(C#N)c1-c1ccccc1, which activation is on record?
A: The activation was 49.5% (active).

Q: How did the activation turn out when COCCCN1C(=O)C(=O)/C(=C(/O)c2ccc(S(=O)(=O)N3CCOCC3)cc2)C1c1ccc(F)cc1 (stereo unspecified) was run?
A: Its activation is 1.53%.

Q: Which activation does the source give for O=C(CSc1nnc(-c2ccncc2)o1)Nc1cccc(Cl)c1 here?
A: Its activation is -5.53%.

Q: For CCCCN1C(=S)NC[C@@H]1C(C)CC (stereo partly specified), which activation is on record?
A: The activation was -0.8%.

Q: How did the activation turn out when O=C(CN1C(=O)c2ccc([N+](=O)[O-])cc2C1=O)Nc1nnc(C2CC2)s1 was run?
A: Its activation is 5.52%.

Q: For Cc1oc2cc3oc(=O)ccc3cc2c1C, which activation is on record?
A: The activation was -1.91%.

Q: CC(C)Oc1ccc(S(=O)(=O)N2CCOCC2)cc1NC(=O)C1CCCC1 was tested. Which activation did it give?
A: The activation was 0%.

Q: For CC(C)=CCN1CCN(Cc2ccc(Oc3ncccn3)cc2)CC1CCO (stereo unspecified), which activation is on record?
A: The activation was -0.64%.

Q: For COc1ccc(CCNC(=O)c2ccc(NC(=O)CC3SC(N4CCCCC4)=NC3=O)cc2)cc1OC (stereo unspecified), which activation is on record?
A: Its activation is -0.61%.

Q: Cc1ccc(NC(=O)CN(C)C(=O)COC(=O)C(C)(C)Oc2ccc(Cl)cc2)cc1 was tested. Which activation did it give?
A: The activation was -1.24%.

Q: How did the activation turn out when COc1cc(NC(=O)c2ccc(CNc3c(N4CCCC4)c(=O)c3=O)cc2)cc(OC)c1OC was run?
A: The activation was -2.1%.

Q: Which activation does the source give for CCCCCCCCN1C(=O)[C@@H](CC(=O)NCc2ccccc2)C[C@@]2(C(=O)OC)C1=C[C@H](C(C)(C)C)O[C@@H]2C here?
A: Its activation is 2.65%.

Q: Which activation does the source give for COc1ccc(NC(=O)C(CC(C)C)NC(=O)C2CCC(C)CC2)cc1 (stereo unspecified) here?
A: The activation was -0.39%.

Q: Which activation does the source give for COc1ccc(C2CC(c3cccc(OC)c3)=NN2c2ccc(S(N)(=O)=O)cc2)cc1 (stereo unspecified) here?
A: Its activation is 6.44%.

Q: How did the activation turn out when CCOc1ccc(NC(=O)CSc2ncnc3c2sc2ccccc23)cc1 was run?
A: The activation was 38.7%.

Q: For CCOc1ccc(-n2cnc3c(=O)[nH]c(N)nc32)cc1, which activation is on record?
A: The activation was 23%.

Reference: PubChem BioAssay AID1671463 (Sanford-Burnham Center for Chemical Genomics, 2021)
